{"source": "PubChem BioAssay (Tox21)", "note": "Inconclusive results are not listed. Entries that show only a call come without a potency. Activity calls are given as the source filed them. Calls come from the whole dose curve.", "data": [{"test": "G protein-coupled receptor (GPCR) small molecule agonists, calcium flux assay: HEK293 wild type cell line counter screen (AID 1920065)", "conditions": "HEK293 WT calcium flux, fluorescence, agonist mode; series mostly up to 57.6 µM", "procedure,_shortened": "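Non-specific calcium responders were flagged by adding DMSO-dissolved compounds to dye-loaded cells and reading 480/540 nm fluorescence each second for 3 min; ATP served as positive control.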", "values": [{"smiles": "Nc1ncc([N+](=O)[O-])s1", "Potency": "inactive"}, {"smiles": "Oc1ccccc1-c1ccccc1", "Potency": "inactive"}, {"smiles": "ClCc1ccccc1", "Potency": "inactive"}, {"smiles": "CCCCC(C#N)(Cn1cncn1)c1ccc(Cl)cc1", "note": "(stereo unspecified)", "Potency": "inactive"}, {"smiles": "Cc1ccccc1N", "Potency": "inactive"}, {"smiles": "CCCC1CCCCN1", "note": "(stereo unspecified)", "Potency": "inactive"}, {"smiles": "ClC(Cl)(Cl)c1ccccc1", "Potency": "inactive"}, {"smiles": "CCCCCCCCCCCCBr", "Potency": "inactive"}, {"smiles": "c1ccc2c(c1)Oc1ccccc1O2", "Potency": "inactive"}, {"smiles": "Cc1ccc(N)cc1", "Potency": "inactive"}, {"smiles": "O=C(CCl)CCl", "Potency": "inactive"}, {"smiles": "Nc1ccc(Cl)cc1", "Potency": "inactive"}, {"smiles": "O=S(=O)(O)C(F)(F)C(F)(F)C(F)(F)C(F)(F)C(F)(F)C(F)(F)F", "Potency": "inactive"}, {"smiles": "CC(Cl)C(=O)O", "note": "(stereo unspecified)", "Potency": "inactive"}, {"smiles": "c1ccc2c(c1)oc1ccccc12", "Potency": "inactive"}, {"smiles": "CC[C@H](N)c1ccccc1", "Potency": "inactive"}, {"smiles": "C=CC(=O)OCCO", "Potency": "inactive"}, {"smiles": "C=C(C)[C@@H]1CC=C(C=O)CC1", "Potency": "inactive"}, {"smiles": "CN(CCO)CCO", "Potency": "inactive"}, {"smiles": "COc1ccc(N)cc1", "Potency": "inactive"}, {"smiles": "CCCCCCCCCCOC(=O)c1ccccc1C(=O)OCCCCCCCCCC", "Potency": "inactive"}, {"smiles": "COS(=O)(=O)c1ccc(C)cc1", "Potency": "inactive"}, {"smiles": "CC1(C)CC(=O)CC(C)(C)N1[O]", "Potency": "inactive"}, {"smiles": "CCN(CCO)CCO", "Potency": "inactive"}, {"smiles": "O=C(O)c1ccc(=O)[nH]c1", "Potency": "inactive"}, {"smiles": "Nc1ccccc1Cl", "Potency": "inactive"}, {"smiles": "O=C1C(Cl)=C(Cl)C(=O)c2ccccc21", "Potency": "inactive"}, {"smiles": "CCCCCCOC(=O)c1ccccc1C(=O)OCCCCCC", "Potency": "inactive"}, {"smiles": "CCCCOCCOC(C)=O", "Potency": "inactive"}, {"smiles": "C1CCC2CCCCC2C1", "note": "(stereo unspecified)", "Potency": "inactive"}, {"smiles": "Cc1cc(-c2ccc(N)c(C)c2)ccc1N", "Potency": "inactive"}, {"smiles": "CN(C)C(=O)C(c1ccccc1)c1ccccc1", "Potency": "inactive"}, {"smiles": "CC1=C(C(=O)Nc2ccccc2)SCCO1", "Potency": "inactive"}, {"smiles": "Cc1ccccc1CCl", "Potency": "inactive"}, {"smiles": "COC(=O)c1ccccc1N", "Potency": "inactive"}, {"smiles": "Cc1ccc(O)c(C)c1", "Potency": "inactive"}, {"smiles": "C#CC(C)(C)NC(=O)c1cc(Cl)cc(Cl)c1", "Potency": "inactive"}, {"smiles": "CCC(C)n1c(=O)[nH]c(C)c(Br)c1=O", "note": "(stereo unspecified)", "Potency": "inactive"}]}, {"test": "p53 small molecule agonists, cell-based qHTS assay with human liver microsomes (AID 1963577);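 note: p53 response element beta-lactamase reporter cells with liver microsomes plus NADPH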", "conditions": "HCT-116 p53RE-bla with human liver microsomes, ratio, 16 h; series mostly up to 66 µM", "procedure,_shortened": "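HLM-supplemented p53RE-bla reporter assay: 16 h compound exposure at 37 C, microsomes and NADPH each 0.5 mg/mL final, read by fluorescence intensity.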", "values": [{"smiles": "Nc1ncc([N+](=O)[O-])s1", "Potency": "inactive"}, {"smiles": "Oc1ccccc1-c1ccccc1", "Potency": "inactive"}, {"smiles": "ClCc1ccccc1", "Potency": "inactive"}, {"smiles": "CCCCC(C#N)(Cn1cncn1)c1ccc(Cl)cc1", "note": "(stereo unspecified)", "Potency": "inactive"}, {"smiles": "Cc1ccccc1N", "Potency": "inactive"}, {"smiles": "CCCC1CCCCN1", "note": "(stereo unspecified)", "Potency": "inactive"}, {"smiles": "ClC(Cl)(Cl)c1ccccc1", "Potency": "inactive"}, {"smiles": "CCCCCCCCCCCCBr", "Potency": "inactive"}, {"smiles": "c1ccc2c(c1)Oc1ccccc1O2", "Potency": "inactive"}, {"smiles": "Cc1ccc(N)cc1", "Potency": "inactive"}, {"smiles": "O=C(CCl)CCl", "Potency": "inactive"}, {"smiles": "Nc1ccc(Cl)cc1", "Potency": "inactive"}, {"smiles": "O=S(=O)(O)C(F)(F)C(F)(F)C(F)(F)C(F)(F)C(F)(F)C(F)(F)F", "Potency": "inactive"}, {"smiles": "CC(Cl)C(=O)O", "note": "(stereo unspecified)", "Potency": "inactive"}, {"smiles": "c1ccc2c(c1)oc1ccccc12", "Potency": "inactive"}, {"smiles": "CC[C@H](N)c1ccccc1", "Potency": "inactive"}, {"smiles": "C=CC(=O)OCCO", "Potency": "inactive"}, {"smiles": "C=C(C)[C@@H]1CC=C(C=O)CC1", "Potency": "inactive"}, {"smiles": "CN(CCO)CCO", "Potency": "inactive"}, {"smiles": "COc1ccc(N)cc1", "Potency": "inactive"}, {"smiles": "CCCCCCCCCCOC(=O)c1ccccc1C(=O)OCCCCCCCCCC", "Potency": "inactive"}, {"smiles": "COS(=O)(=O)c1ccc(C)cc1", "Potency": "inactive"}, {"smiles": "CC1(C)CC(=O)CC(C)(C)N1[O]", "Potency": "inactive"}, {"smiles": "CCN(CCO)CCO", "Potency": "inactive"}, {"smiles": "O=C(O)c1ccc(=O)[nH]c1", "Potency": "inactive"}, {"smiles": "Nc1ccccc1Cl", "Potency": "inactive"}, {"smiles": "O=C1C(Cl)=C(Cl)C(=O)c2ccccc21", "Potency": "inactive"}, {"smiles": "CCCCCCOC(=O)c1ccccc1C(=O)OCCCCCC", "Potency": "inactive"}, {"smiles": "CCCCOCCOC(C)=O", "Potency": "inactive"}, {"smiles": "C1CCC2CCCCC2C1", "note": "(stereo unspecified)", "Potency": "inactive"}, {"smiles": "Cc1cc(-c2ccc(N)c(C)c2)ccc1N", "Potency": "inactive"}, {"smiles": "CN(C)C(=O)C(c1ccccc1)c1ccccc1", "Potency": "inactive"}, {"smiles": "CC1=C(C(=O)Nc2ccccc2)SCCO1", "Potency": "inactive"}, {"smiles": "Cc1ccccc1CCl", "Potency": "inactive"}, {"smiles": "COC(=O)c1ccccc1N", "Potency": "inactive"}, {"smiles": "Cc1ccc(O)c(C)c1", "Potency": "inactive"}, {"smiles": "C#CC(C)(C)NC(=O)c1cc(Cl)cc(Cl)c1", "Potency": "inactive"}, {"smiles": "CCC(C)n1c(=O)[nH]c(C)c(Br)c1=O", "note": "(stereo unspecified)", "Potency": "inactive"}]}]}
